# Measurements as given in PMC7862700, “An all-to-all approach to the identification of sequence-specific readers for epigenetic DNA modifications on cytosine”.
# Tests used:
# Assay in all cases: DAPPL (digital affinity profiling via proximity ligation, sequencing); 10 mM Tris-HCl pH 7.5, 50 mM NaCl, 1 mM DTT, 4% glycerol, room temperature, 30 min; GST-TFs on glutathione beads, 16-mer random dsDNA library, 0.1% formaldehyde crosslink after washing; high values mean tight binding
# Conditions in all cases: protein: recombinant; tags: N-terminal GST; dsDNA, one strand shown
# FLI1 = molecular target: T1, FLI1 (Homo sapiens, UniProt Q01543 1-452)
# T1 sequence: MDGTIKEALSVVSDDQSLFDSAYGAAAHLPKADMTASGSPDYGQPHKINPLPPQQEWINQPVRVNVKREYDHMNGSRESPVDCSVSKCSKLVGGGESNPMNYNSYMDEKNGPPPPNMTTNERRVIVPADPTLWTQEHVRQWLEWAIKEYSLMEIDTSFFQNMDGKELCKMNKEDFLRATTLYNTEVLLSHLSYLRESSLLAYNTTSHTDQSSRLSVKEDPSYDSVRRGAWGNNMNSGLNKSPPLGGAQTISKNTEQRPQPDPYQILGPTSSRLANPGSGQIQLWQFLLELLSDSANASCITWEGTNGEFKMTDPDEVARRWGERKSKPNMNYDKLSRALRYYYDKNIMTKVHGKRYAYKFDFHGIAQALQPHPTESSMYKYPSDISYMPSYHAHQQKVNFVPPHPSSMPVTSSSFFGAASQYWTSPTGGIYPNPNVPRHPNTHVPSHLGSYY
# Procedure, shortened: (§1)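 GST fusions of human transcription factors were expressed in yeast and captured with glutathione beads. Once given DNA barcodes and pooled alongside a tag-only sample, they were incubated for 30 min at room temperature with 200 nmole of a random double-stranded 16-mer DNA library in Tris/NaCl/DTT/glycerol buffer, then washed, crosslinked (0.1% formaldehyde), proximity-ligated, PCR-amplified and sequenced on an Illumina NextSeq500. The binding signal of each hexamer is its read frequency for a factor divided by its frequency for the tag-only sample.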
# ELK1 = molecular target: T2, ELK1 (Homo sapiens, UniProt P19419 1-428)
# T2 sequence: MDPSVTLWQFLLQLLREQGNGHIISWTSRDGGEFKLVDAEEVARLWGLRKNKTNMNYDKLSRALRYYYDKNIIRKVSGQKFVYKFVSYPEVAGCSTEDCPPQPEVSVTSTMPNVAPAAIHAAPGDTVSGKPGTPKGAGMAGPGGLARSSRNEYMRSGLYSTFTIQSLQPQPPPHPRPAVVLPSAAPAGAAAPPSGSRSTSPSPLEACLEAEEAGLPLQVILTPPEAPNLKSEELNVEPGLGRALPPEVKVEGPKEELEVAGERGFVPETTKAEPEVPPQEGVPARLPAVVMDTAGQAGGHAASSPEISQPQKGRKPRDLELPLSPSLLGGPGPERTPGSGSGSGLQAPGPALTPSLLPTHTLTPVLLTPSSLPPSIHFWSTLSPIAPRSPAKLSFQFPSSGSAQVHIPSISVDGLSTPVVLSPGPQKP
# Procedure, shortened: as §1
# GABPA = molecular target: T3, GABPA (Homo sapiens, UniProt Q06546 1-454)
# T3 sequence: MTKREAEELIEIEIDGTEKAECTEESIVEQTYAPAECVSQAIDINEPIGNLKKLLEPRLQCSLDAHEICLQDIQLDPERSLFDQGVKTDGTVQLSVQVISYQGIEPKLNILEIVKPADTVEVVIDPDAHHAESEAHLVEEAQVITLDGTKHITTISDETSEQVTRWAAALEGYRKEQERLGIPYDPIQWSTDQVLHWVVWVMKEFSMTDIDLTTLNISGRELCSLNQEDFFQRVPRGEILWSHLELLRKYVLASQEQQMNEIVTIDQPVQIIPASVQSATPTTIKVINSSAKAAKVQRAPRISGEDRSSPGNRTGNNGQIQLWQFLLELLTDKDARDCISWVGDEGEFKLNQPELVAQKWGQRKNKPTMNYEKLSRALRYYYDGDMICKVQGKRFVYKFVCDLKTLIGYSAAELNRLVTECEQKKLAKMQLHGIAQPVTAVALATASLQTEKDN
# Procedure, shortened: as §1
# ERG = molecular target: T4, ERG (Homo sapiens, UniProt P11308 1-479)
# T4 sequence: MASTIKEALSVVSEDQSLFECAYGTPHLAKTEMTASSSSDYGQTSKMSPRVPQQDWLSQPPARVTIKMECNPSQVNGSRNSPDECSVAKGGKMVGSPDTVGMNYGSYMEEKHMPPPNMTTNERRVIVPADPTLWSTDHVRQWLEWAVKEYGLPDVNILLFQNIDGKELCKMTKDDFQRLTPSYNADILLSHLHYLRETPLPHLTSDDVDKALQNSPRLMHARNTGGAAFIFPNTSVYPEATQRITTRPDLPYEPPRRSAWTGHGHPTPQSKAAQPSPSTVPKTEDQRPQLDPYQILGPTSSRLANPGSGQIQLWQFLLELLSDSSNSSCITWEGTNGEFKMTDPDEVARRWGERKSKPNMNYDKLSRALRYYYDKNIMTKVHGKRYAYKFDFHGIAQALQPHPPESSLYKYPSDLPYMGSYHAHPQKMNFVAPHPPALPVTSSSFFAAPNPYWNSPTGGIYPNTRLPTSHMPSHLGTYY
# Procedure, shortened: as §1
# ELF1 = ELF1 (Homo sapiens, UniProt P32519 1-619)
# ELF1, sequence (P32519 whole entry): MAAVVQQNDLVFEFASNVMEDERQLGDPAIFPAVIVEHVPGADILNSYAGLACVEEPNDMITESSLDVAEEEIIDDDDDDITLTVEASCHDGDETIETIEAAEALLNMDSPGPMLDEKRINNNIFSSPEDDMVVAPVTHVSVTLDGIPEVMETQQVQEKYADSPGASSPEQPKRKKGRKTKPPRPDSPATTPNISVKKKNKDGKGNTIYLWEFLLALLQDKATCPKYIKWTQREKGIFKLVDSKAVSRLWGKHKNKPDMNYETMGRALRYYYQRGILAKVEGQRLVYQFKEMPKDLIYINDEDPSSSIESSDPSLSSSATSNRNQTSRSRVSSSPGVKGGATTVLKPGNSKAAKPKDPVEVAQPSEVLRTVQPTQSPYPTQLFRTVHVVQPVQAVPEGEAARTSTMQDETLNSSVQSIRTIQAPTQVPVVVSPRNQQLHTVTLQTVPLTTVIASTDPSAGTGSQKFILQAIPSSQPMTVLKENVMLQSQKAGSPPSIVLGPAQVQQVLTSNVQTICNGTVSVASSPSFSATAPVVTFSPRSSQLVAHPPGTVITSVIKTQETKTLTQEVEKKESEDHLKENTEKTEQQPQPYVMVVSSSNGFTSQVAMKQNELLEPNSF
# Procedure, shortened: as §1
# EHF = molecular target: T5, EHF (Homo sapiens, UniProt Q9NZC4 1-300)
# T5 sequence: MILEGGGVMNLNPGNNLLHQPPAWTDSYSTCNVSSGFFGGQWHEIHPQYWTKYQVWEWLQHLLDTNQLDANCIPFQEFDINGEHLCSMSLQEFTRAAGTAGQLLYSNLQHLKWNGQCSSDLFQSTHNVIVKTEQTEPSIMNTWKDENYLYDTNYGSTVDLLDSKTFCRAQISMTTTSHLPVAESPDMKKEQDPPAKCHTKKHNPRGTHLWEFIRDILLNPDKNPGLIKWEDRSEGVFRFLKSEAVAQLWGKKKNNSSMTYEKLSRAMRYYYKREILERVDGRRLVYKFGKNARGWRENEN
# Procedure, shortened: as §1
# SPI1 = SPI1 (Homo sapiens, UniProt P17947 1-270)
# Procedure, shortened: as §1
# SPIB = SPIB (Homo sapiens, UniProt Q01892 1-262)
# SPIB, sequence (Q01892 whole entry): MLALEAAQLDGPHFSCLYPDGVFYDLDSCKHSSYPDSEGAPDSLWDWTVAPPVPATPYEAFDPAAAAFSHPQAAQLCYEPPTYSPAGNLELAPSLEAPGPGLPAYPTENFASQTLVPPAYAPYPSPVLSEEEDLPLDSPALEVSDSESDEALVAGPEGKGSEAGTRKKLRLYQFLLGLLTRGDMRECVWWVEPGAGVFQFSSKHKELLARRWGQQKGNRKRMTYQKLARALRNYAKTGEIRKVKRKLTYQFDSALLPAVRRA
# Procedure, shortened: as §1
# ELK3 = molecular target: T6, ELK3 (Homo sapiens, UniProt P41970 1-407)
# T6 sequence: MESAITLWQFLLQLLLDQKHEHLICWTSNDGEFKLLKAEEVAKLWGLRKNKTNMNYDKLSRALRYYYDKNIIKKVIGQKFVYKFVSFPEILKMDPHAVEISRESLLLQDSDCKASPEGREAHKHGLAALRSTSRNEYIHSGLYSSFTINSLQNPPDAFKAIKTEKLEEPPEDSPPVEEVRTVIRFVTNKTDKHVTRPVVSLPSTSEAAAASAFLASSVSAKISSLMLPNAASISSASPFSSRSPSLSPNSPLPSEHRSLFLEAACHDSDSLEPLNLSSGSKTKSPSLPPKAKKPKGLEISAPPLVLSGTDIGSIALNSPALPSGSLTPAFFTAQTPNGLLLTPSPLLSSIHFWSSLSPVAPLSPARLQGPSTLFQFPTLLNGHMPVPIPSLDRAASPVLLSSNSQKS
# Procedure, shortened: as §1
sequence,measurement,setting,value
TCTCGC,binding signal,FLI1,"1.82 fold enrichment (6-mer frequency, TF over GST control)"
same,binding signal,ELK1,"1.75 fold enrichment (6-mer frequency, TF over GST control)"
same,binding signal,GABPA,"1.88 fold enrichment (6-mer frequency, TF over GST control)"
same,binding signal,ERG,"1.72 fold enrichment (6-mer frequency, TF over GST control)"
same,binding signal,ELF1,"1.77 fold enrichment (6-mer frequency, TF over GST control)"
same,binding signal,EHF,"1.65 fold enrichment (6-mer frequency, TF over GST control)"
same,binding signal,SPI1,"1.69 fold enrichment (6-mer frequency, TF over GST control)"
same,binding signal,SPIB,"1.64 fold enrichment (6-mer frequency, TF over GST control)"
same,binding signal,ELK3,"1.72 fold enrichment (6-mer frequency, TF over GST control)"
